Measurements taken from PMC4552634, “A New Set of Chemical Starting Points with Plasmodium falciparum Transmission-Blocking Potential for Antimalarial Drug Discovery” (PLoS ONE, 2015).
Out of some 13,000 compounds screened, about 3,200 (25%) showed an effect of 50% or more. The list shows a part of the results.

Tested on: P. falciparum stage V gametocytes
Parameters: BacTiter-Glo ATP luminescence viability of purified stage V gametocytes in 384-well plates, per cent inhibition versus DMSO
Conditions: 48 h, 5 µM; inhibitor

Structure (SMILES) | % Inhibition [%]
COc1ccccc1C1CC(c2ccc(Br)cc2)=NN1C(=O)c1ccccc1 (stereo not drawn) [TCMDC-125622] | 32.36
CS(=O)(=O)CCNCc1cccc(-c2cc3c(Nc4ccc5c(cnn5Cc5ccccc5)c4)ncnc3s2)c1 [TCMDC-134664] | -36.31
CC(=O)Nc1ncc(C(=O)Nc2cccc(-c3ccc(-c4nc5ccc(C(F)(F)F)cc5[nH]4)cc3)c2)s1 [TCMDC-136921] | -28
Cc1cc(C(=O)CSc2nc3ccccc3n2-c2ccccc2)c(C)n1C1CCS(=O)(=O)C1 (stereo not drawn) [TCMDC-124855] | -17.36
N#CCCN1CCN(Cc2ccc(-c3ccc(-c4nc5ccc(F)cc5[nH]4)s3)cc2)CC1 [TCMDC-133861] | -54.51
O=C(Nc1ccccc1)N(Cc1cccc(-c2ccc(CNCc3ccc4c(c3)OCO4)cc2)c1)C1CCN(Cc2ccccc2)CC1 [TCMDC-140591] | 67.97
O=C(/C=C/c1ccc(Cl)c(Cl)c1)NCCCCCN1CCC(c2c[nH]c3cc(O)ccc23)CC1 [TCMDC-139282] | 10.47
COc1ccc(CNCc2cccc(-c3ccc(-c4nc5ccccc5[nH]4)cc3)c2)cc1.O=C(O)C(F)(F)F [TCMDC-132718] | 76.66
Cc1cccc2[nH]c(-c3ccc(-c4ccc(NC(=O)C5CCN(C)CC5)cc4)cc3)nc12 [TCMDC-132182] | 81.12
CN1CCC[C@H]1COc1ccc(CN2CC[C@H](NC(=O)c3ccc(Cl)c(Cl)c3)C2)cc1Br [TCMDC-140285] | 31.25
CN(c1cc(NC(=O)c2ccccc2)ccn1)C1CCN(Cc2cccc(F)c2)CC1 [TCMDC-135011] | 9.307
Oc1cccc(Nc2ccnc3cc(-c4ccncc4)ccc23)c1 [TCMDC-138292] | 8.476
COc1ccc(CNC2Cc3ccccc3C2)cc1-c1ccc(S(=O)(=O)NCCN2CCCC2)cc1 [TCMDC-132248] | 107.9
O=C(/C=C/c1ccc(Cl)cc1)NCCCCCN1CCCN(C(=O)Nc2ccc(Cl)c(C(F)(F)F)c2)CC1 [TCMDC-136100] | -19.2
COc1ccc(CN(C)CCCOc2ccc(NC(=O)c3cccc4c(=O)c5cccc(C)c5[nH]c34)cc2)cc1OC [TCMDC-131850] | 23.76
Cc1cc(C)c(C(=O)Nc2ccc3nc(C)cc(N)c3c2)c(C)c1 [TCMDC-139379] | -0.864
O=C(CN1C(=O)CC1S(=O)(=O)Cc1ccco1)NCCCCCCc1ccc(F)cc1 (stereo not drawn) [TCMDC-139032] | 21.56

Structure (SMILES) | % Inhibition [%]
O=C(/C=C/c1ccc(Cl)c(Cl)c1)N1CCC(CN2CCC(c3c(-c4ccccc4)[nH]c4ccccc34)CC2)CC1 [TCMDC-140653] | 54.21
CCOC(=O)c1c(C)noc1Nc1ccc(OC)cc1 [TCMDC-131521] | -6.953
N#Cc1ccc2c(c1)CCN(CCC1CCC(NC(=O)/C=C/c3ccc(F)c4ccccc34)CC1)CC2 (stereo not drawn) [TCMDC-139664] | -16.56
O=S(=O)(NC1CCN(c2ccnc3cc(Cl)ccc23)C1)c1cccc(F)c1 (stereo not drawn) [TCMDC-133657] | -15.22
Cc1noc(C)c1-c1ccc2c(Nc3cccc4c3-c3ccccc3C4=O)c(C(=O)NCc3ccccc3I)cnc2c1 [TCMDC-136308] | 93.19
CCN1CCN(c2cc(C)c3cc(NC(=O)c4cncc(Br)c4)ccc3n2)CC1 [TCMDC-125571] | -6.09
CN(C)CCOc1cc(NC(=O)Nc2ccc(Oc3ccccc3)cc2)ccc1I [TCMDC-139113] | -27.54
CC(=O)Nc1cccc(C(=O)Nc2ccc(-c3cccc(-c4nc5ccc(C(F)(F)F)cc5[nH]4)c3)cc2)c1 [TCMDC-132140] | -29.21
Cc1onc(-c2c(Cl)cccc2Cl)c1C(=O)NC1=NC(C)(C)ON1c1ccccc1 [TCMDC-123777] | -4.951
Cn1cnc(-c2ccc3c(c2)CCN(CCC2CCC(NC(=O)/C=C/c4ccc(F)cc4)CC2)CC3)c1 (stereo not drawn) [TCMDC-140338] | 59.86
O=C(/C=C/c1ccc(Cl)cc1)NCCCCCN1CCCC(C(=O)Nc2ccc(Cl)c(Cl)c2)C1 (stereo not drawn) [TCMDC-136125] | -14.11
CC(C)N1CCN(c2ccc(OCCCCN3CCN(c4cccc(Cl)c4Cl)CC3)cc2Cl)CC1 [TCMDC-136639] | -87.47
CN(C)CCN(C)Cc1ccc(-c2ccc(NC(=O)c3cccc(C#N)c3)cc2)cc1 [TCMDC-132597] | -16.52
NC(=O)c1ccsc1NC(=O)CNC(c1ccccc1)c1ccccc1 [TCMDC-125458] | 2.042
COc1ccc(CCC(C)(C)NCC(O)c2cccc(C(F)(F)F)c2)cc1 (stereo not drawn) [TCMDC-131504] | -35.85
O=C(NCc1ccc(F)cc1)Nc1ccc(-c2cccc(-c3nc4ccc(F)cc4[nH]3)c2)cc1 [TCMDC-133304] | -35.38
